{"source": "PubChem BioAssay (EPA / NIEHS)", "note": "Records with an inconclusive call do not appear. Calls of active or inactive are those of the source. The calls were made as follows: active = hit-call score of the fitted dose curve at least 0.9, where 1 is the maximum; inconclusive = response in the unintended direction; inactive = score below 0.9."}
{"molecular_target": "Bile acid receptor (Homo sapiens) (UniProt Q96RI1)", "sequence (Q96RI1 whole entry, looked up)": "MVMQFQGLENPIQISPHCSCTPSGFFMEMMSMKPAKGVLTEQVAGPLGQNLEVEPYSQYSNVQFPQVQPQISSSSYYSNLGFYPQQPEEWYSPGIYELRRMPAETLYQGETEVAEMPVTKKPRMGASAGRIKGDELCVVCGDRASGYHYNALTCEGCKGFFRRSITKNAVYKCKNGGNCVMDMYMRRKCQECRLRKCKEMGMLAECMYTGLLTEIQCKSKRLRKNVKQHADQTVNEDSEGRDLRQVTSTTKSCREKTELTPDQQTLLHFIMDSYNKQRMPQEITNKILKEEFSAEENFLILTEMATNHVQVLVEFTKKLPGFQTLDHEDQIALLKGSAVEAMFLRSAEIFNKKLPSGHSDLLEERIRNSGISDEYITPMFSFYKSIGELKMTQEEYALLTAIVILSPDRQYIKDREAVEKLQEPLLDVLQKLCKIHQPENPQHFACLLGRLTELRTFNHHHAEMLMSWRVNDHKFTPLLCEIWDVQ", "test": "NVS_NR_hFXR_Antagonist: NovaScreen (NVS) Nuclear Receptor Binding Assay for human Farnesoid X Receptor Antagonism (FXR) (AID 2283350)", "description": "NVS_NR_hFXR_Antagonist is a biochemical, single-readout assay that uses extracted gene-proteins in a cell-free assay. Measurements were taken 1 hour after chemical dosing in a 384-well plate.NVS_NR_hFXR_Antagonist is one of one assay component(s) measured or calculated from the NVS_NR_hFXR_Antagonist assay. It is designed to make measurements of fluorescent resonance energy transfer, a form of binding reporter, as detected with fluorescent resonance energy transfer signals by Time-Resolved Fluorescence Resonance Energy Transfer (TR-FRET) technology.Data from the assay component NVS_NR_hFXR_Antagonist was analyzed into 1 assay endpoint. This assay endpoint, NVS_NR_hFXR_Antagonist, was analyzed in the positive analysis fitting direction relative to DMSO as the negative control and baseline of activity. Using a type of binding reporter, loss-of-signal activity can be used to understand changes in the binding as they relate to the gene NR1H4. Furthermore, this assay endpoint can be referred to as a primary readout, because the performed assay has only produced 1 assay endpoint. To generalize the intended target to other relatable targets, this assay endpoint is annotated to the nuclear receptor intended target family, where the subfamily is non-steroidal.\nBinding assays used specific radioligands (tritiated, iodinated) with non-radioactive competitive displacement ligands in agonist or antagonist protocols (as indicated) and various reference compounds and inhibitors to titrate specific binding to receptors and transporters. Most enzyme assays (CYPs, kinases, phosphatases, proteases, HDACs) used recombinant protein and specific substrates (fluorescence mostly, some colorimetric and radioactive) and inhibitors, followed by a biochemical separation of substrate and product. All assays for the biochemical HTS were initially run in duplicate at a single concentration (10 uM for CYP450 assays and 25 uM for all others). […] Each assay was run with positive and negative controls, and concurrent controls on every plate. The follow-up (secondary) screen tested active chemical-pairs in concentration series, as well as a few additional assays not tested in the primary screen, some selected negative inactives, and several cases re-run in the concentration series for confirmatory purposes."}
{"compound": "CCc1ccc(C(=O)NN(C(=O)c2cc(C)cc(C)c2)C(C)(C)C)cc1", "outcome": "inactive"}
{"compound": "COP(=S)(OC)Oc1ccc([N+](=O)[O-])cc1", "outcome": "inactive"}
{"compound": "CCCN(CCOc1c(Cl)cc(Cl)cc1Cl)C(=O)n1ccnc1", "outcome": "inactive"}
{"compound": "COC(=O)c1ccccc1S(=O)(=O)NC(=O)Nc1nc(C)nc(OC)n1", "outcome": "inactive"}
{"compound": "CCN(CC)C(=O)SCc1ccc(Cl)cc1", "outcome": "inactive"}
{"compound": "CN1CSC(=S)N(C)C1", "AC50": "9.27 µM (active)"}
{"compound": "CCC(C)(C)C(=O)OC1=C(c2ccc(Cl)cc2Cl)C(=O)OC12CCCCC2", "outcome": "inactive"}
{"compound": "CC1(c2ccc(Oc3ccccc3)cc2)OC(=O)N(Nc2ccccc2)C1=O", "note": "(stereo unspecified)", "AC50": "10 µM (active)"}
{"compound": "O=[N+]([O-])/N=C1\\NCCN1Cc1ccc(Cl)nc1", "outcome": "inactive"}
{"compound": "N#Cc1c(Cl)c(Cl)c(Cl)c(C#N)c1Cl", "outcome": "inactive"}
{"compound": "CCOc1nc(NC)nc(NC(=O)NS(=O)(=O)c2ccccc2C(=O)OC)n1", "outcome": "inactive"}
